# Screens from PubChem.
# PLK1 PBD block = PLK1 (human) polo-box domain binding inhibition; Plk1 PBD binding of FITC phosphopeptide, fluorescence polarization; Potency, µM, for inactives: max response, negative = inhibition, hits mostly inhibitors; 2.8% of 360,000 active; AID 720504; further: series mostly up to about 57 µM; nearly all actives have a fitted effect of over 65% in size
# Target sequence (P53350 whole entry, looked up, the tested form may be a part): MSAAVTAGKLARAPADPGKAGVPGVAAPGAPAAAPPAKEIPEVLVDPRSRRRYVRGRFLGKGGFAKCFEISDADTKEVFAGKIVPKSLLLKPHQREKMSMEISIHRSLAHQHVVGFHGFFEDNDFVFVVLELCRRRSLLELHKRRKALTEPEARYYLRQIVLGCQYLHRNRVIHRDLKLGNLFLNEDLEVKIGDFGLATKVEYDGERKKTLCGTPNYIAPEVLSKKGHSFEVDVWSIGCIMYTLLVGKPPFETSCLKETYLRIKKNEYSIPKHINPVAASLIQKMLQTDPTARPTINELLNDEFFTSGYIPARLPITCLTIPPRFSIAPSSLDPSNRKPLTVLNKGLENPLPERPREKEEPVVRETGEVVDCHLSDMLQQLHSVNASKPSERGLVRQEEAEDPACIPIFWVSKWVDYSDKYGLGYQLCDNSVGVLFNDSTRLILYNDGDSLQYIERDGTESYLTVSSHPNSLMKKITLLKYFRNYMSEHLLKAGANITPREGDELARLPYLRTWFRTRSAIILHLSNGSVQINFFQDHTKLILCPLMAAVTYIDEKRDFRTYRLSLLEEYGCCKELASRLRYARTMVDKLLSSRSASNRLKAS
# Sfp inh = Sfp phosphopantetheinyl transferase inhibition; Biochemical Sfp PPTase activity, qHTS; Potency, µM, for inactives: largest response in the series, negative = inhibition, hits mostly inhibitors; 3.5% of 310,000 active; Q9F4F7;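 further: the enzyme is Sfp with the accession as filed and its product quenches rhodamine fluorescence; 0% = enzyme reaction without inhibitor and -100% = no enzyme wells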
#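 Fluorescence-quenching assay: 15 nM Sfp-PPTase preincubated 15 min at room temperature with compound, then 5 uM rhodamine-CoA and 12.5 uM BHQ-2-labelled YbbR peptide added. Fluorescence (ex 525/em 598 nm) read at start and after 30 min; difference gives rate.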
# Tau fluor counter = counter-screen for tau fibril formation inhibitors; 0.93% of 280,000 active; Potency, µM (top dose mostly 57.7 µM), inactives show at the top dose activity change, negative = decrease; AID 1463; tau K18 P301L Alexa594 fluorescence, heparin fibrillization; further: nearly all actives have a fitted effect of over 55% in size
#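 Human tau K18 P301L (15 uM unlabeled, 0.24 uM Alexa 594-labeled) in 100 mM sodium acetate pH 7 with 20 uM heparin, 6 hr at 37 C. ThT 30 uM added, 1 hr ambient; Alexa 594 FP and total fluorescence read at 555/632 nm.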
# Tau FP inhib = blocks human tau fibril formation measured by polarization; K18 P301L tau heparin fibrillization, Alexa594 FP, 6 h; Potency, µM (doses to about 57.7 µM), without a hit: at the top dose activity, negative = inhibition, hits mostly inhibitors; 0.39% of 280,000 active; P10636; further: nearly all actives have a fitted effect of over 55% in size
#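 Human K18 P301L fragment (15 uM unlabeled plus 0.24 uM Alexa 594-labeled) in 100 mM sodium acetate pH 7 with compound, aggregation induced by 20 uM heparin for 6 hr at 37 C. ThT (30 uM) added for 1 hr, then Alexa 594 FP read.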
# VDR inhibitor = blocks the human vitamin D receptor; Potency, µM, for the others: max response, negative = inhibition, actives largely listed as inhibitors; 0.93% of 400,000 active; P11473; AID 504847; VDR-SRC2-3 peptide fluorescence polarization, 2 h
#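 The screen uses fluorescence polarization to detect compounds that interfere with recruitment of the SRC2-3 coactivator peptide to VDR; plates are read after 2 h at room temperature.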
# Tau ThT inhib = blocks human tau fibril formation measured by thioflavin T | AID 1460 | 2.1% of 270,000 active | Potency, µM (titrated, usually from 57.4 µM), inactives show top-dose activity, negative = inhibition, most hits filed as inhibitors | P10636 | recombinant tau K18 P301L (four-repeat tau fragment), heparin-induced fibrillization, ThT fluorescence; further: nearly all actives have a fitted effect of over 55% in size
#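 Heparin-induced fibrillization of the P301L-mutant K18 repeat-domain fragment of human tau was followed by ThT binding in quantitative high-throughput format.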
# Starred values were filed as active, the others as inactive; u = inconclusive; x = no result given; [ ] = remark or other dose. Compounds with a hit are over-represented: about 6% of the library has one in this group of screens. The call rests on the fitted dose curve; in most records, active means well fitted curve in the direction sought with a large enough effect; inconclusive means small, poorly fitted or top-dose-only effect, or another doubt; inactive means no such curve, though single readings can be large; an effect the other way counts as inactive or inconclusive. Unless noted, on the % scale 0 is the no-effect control and ±100 the full control effect; potency means the concentration at half of the fitted maximal effect.
SMILES,PLK1 PBD block,Sfp inh,Tau fluor counter,Tau FP inhib,VDR inhibitor,Tau ThT inhib
CC1CCN(S(=O)(=O)c2nnc(NC(=O)c3ccc(C(C)C)cc3)s2)CC1,x,x,u,u,7.0%,2.82µM*
c1csc(-c2nn3c(Cn4nnc5ccccc54)nnc3s2)c1,-9.4%,9.4%,-4.1%,2.2%,13.6%,-7.2%
Cc1cc(C(=O)Nc2ccc(Nc3ccccc3)cc2)ccc1[N+](=O)[O-],3.36µM*,20.0%,x,x,25.1µM*,x
O=C1CC(c2ccccc2)CC(=O)C1Sc1ccc(Cl)cc1 (stereo not drawn),21.2µM*,-6.9%,-11.9%,-6.8%,u,u
COc1cccc(CNC(=O)C(C)n2ncn3cccc3c2=O)c1OC (stereo not drawn),x,x,-13.6%,0.9%,9.3%,u
CCN(CC)c1ccc(NC(=S)NC(=O)C2CCC2)cc1,-12.2%,4.9%,x,x,-9.2%,x
N#Cc1nc(-c2ccccc2F)oc1NCc1ccccc1,2.4%,-20.6%,u,1.0%,31.9%,u
O=C(Nc1ccc(N2CCCCC2)cc1)c1ccc2ccccc2n1,-9.2%,u,u,15.0%,-17.4%,12.6µM*
C[N+](C)(C)CCC(=O)c1cccc2ccccc12,x,17.8µM*,2.8%,u,2µM*,u
CCc1ccccc1NC(=S)N1CCNC(=O)C1CC(=O)OC (stereo not drawn),21.2µM*,9.9%,8.1%,4.3%,-18.5%,8.6%
COc1ccc(CC(=O)Nc2cc(S(=O)(=O)N3CCOCC3)ccc2N2CCOCC2)cc1OC,-6.3%,x,x,x,-14.7%,x
CN(C)C(CNC(=O)c1cccc(C(F)(F)F)c1)c1ccco1 (stereo not drawn),-4.2%,12.0%,x,x,-13.9%,x
CCOC(=O)N/N=C/c1ccccc1F,1.4%,21.5%,-0.2%,1.5%,2.6%,-6.1%
Oc1c(CN2CCOCC2)cc(-c2ccccc2)cc1CN1CCOCC1,-3.2%,9.9%,2.1%,-2.4%,-7.5%,-1.6%
Cc1cccc(NC(=O)c2ccc(NCCc3ccccc3)c([N+](=O)[O-])c2)c1,35.7%,14.5%,-8.7%,-12.6%,-25.8%,-11.2%
Cc1cccc(Cc2c(C)[nH]c(=O)c(C#N)c2C)c1,-8.3%,10.5%,11.0%,3.9%,-11.2%,4.4%
O=C(Nc1ccc(F)cc1)Nc1ccc([N+](=O)[O-])cn1,-12.3%,-5.2%,-18.6%,1.9%,-3.8%,-17.8%
CC(C)Oc1ccc(CNC(=O)c2cnc3sc(N4CCCCC4)nn3c2=O)cc1,x,x,-3.8%,-4.3%,0.3%,4.5%
OC(c1nc2ccccc2[nH]1)C(O)c1nc2ccccc2[nH]1 (stereo not drawn),-0.4%,6.6%,x,x,-12.5%,x
Cc1ccc(CN(C)C(=O)c2cc(COc3ccc(F)cc3Cl)on2)o1,15µM*,35.5µM*,-27.8%,-4.6%,u,u
COc1ccc(OC)c(-n2c(-c3cnccn3)n[nH]c2=S)c1,1.5%,-20.3%,-10.4%,-2.5%,5.0%,-3.8%
C=CCn1c(NS(=O)(=O)c2ccccc2)c(S(=O)(=O)c2ccc(C)cc2)c2nc3ccccc3nc21,u,39.8µM*,-0.9%,1.0%,u,6.1%
CCc1sc(N)nc1-c1ccccc1,-16.0%,79.4µM*,-14.2%,14.8%,-8.3%,u
CCCNC(=O)OC[C@@H]1O[C@H](CCO/N=C(\C)CCN2CCc3nc(CC)c(CC)cc3C2)C=C[C@@H]1Oc1ccc(OC)cc1,x,-2.8%,-4.7%[11.6 µM],7.2%[11.6 µM],x,-15.9%[11.5 µM]
COc1cccc(OCCn2cc(/C=N/NC(=O)c3ccncc3)c3ccccc32)c1,-6.4%,-0.9%,14.1µM*[quencher],10.4%,0.3%,u
CN(Cc1ccco1)c1ncncc1-c1cccnc1,x,u,x,x,44.7µM*,x
Cc1ccc(CN2C(=O)c3ccccc3S(=O)(=O)c3ccc(C(=O)OCC4CCCO4)cc32)cc1 (stereo not drawn),x,x,-14.1%,-2.5%,8.7%,4.4%
COc1ccccc1OCC(=O)NCCSCc1ccccc1Cl,26.7µM*,-10.6%,-9.4%,7.3%,u,-8.1%
CC(=O)c1c(C)nn(CCC(=O)O)c1C,15µM*,5.9%,2.1%,3.2%,u,-3.9%
